Assay outcomes deposited in PubChem BioAssay by National Center for Advancing Translational Sciences (NCATS).
Rows were chosen to be rich in hits. Some 3.6% of all compounds tested hit in one or more screens of this group.
TDP-43 yeast inh – qHTS of TDP-43 Inhibitors. TDP-43 expressing yeast growth rescue, BacTiter-Glo, 24 h. Potency, µM (series often up to 46.1 µM), inactives show at the top dose growth rescue (activation), hits mostly activators. 1.8% of 410,000 active; note: % of control where 0% means no effect; nearly all actives have a fitted effect of over 50% in size
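Cell-based yeast growth screen: TDP-43 expression induced in galactose, inoculum OD600=0.02 after raffinose pregrowth to mid-log. Read-out BacTiter-Glo luminescence at 24 hr, 30 deg C; inhibition of toxicity seen as signal increase.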
Mm-Cpn inhibitor – Inhibitors of TCP-1 ring complex (TRiC) of Methanococcus maripaludis (MmCpn): qHTS. Chaperonin Mm-Cpn (Methanococcus maripaludis). purified Mm-Cpn ATPase, ADP Transcreener TR-FRET. Potency, µM (doses to about 76.9 µM), for inactives: at the highest dose activity, negative = inhibition, hits mostly inhibitors. 0.031% of 330,000 active. AID 504842, 2011; note: % is set by controls: 0 for no effect and ±100 for the full control effect; nearly all actives have a fitted effect of over 80% in size
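Purified archaeal chaperonin (25 nM final) was preincubated with compound for 10 min at 37°C, then ATP (10 uM final) was added for 30 min at 37°C in Tris pH 7.4/KCl/MgCl2/DTT buffer. ADP was quantified by HTRF Transcreener TR-FRET.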
Abeta yeast res – qHTS for compounds that reverse cellular toxicity of Amyloid beta (A-beta) peptide in yeast: Primary Screen; Potency, µM (highest dose often 46.1 µM), most hits filed as activators; AID 1347071, 2019; yeast expressing A-beta42, growth rescue, OD600, 48 h; response scale: 0% DMSO, 100% iron-clioquinol control; 0.063% of 410,000 active; note: nearly all actives have a fitted effect of over 55% in size
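Growth rescue measured by 600 nm absorbance after 48 h yeast culture at 30 C with compound. Values normalized between DMSO and an equimolar ferric chloride plus clioquinol control.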
ClpP mod – qHTS Assay for Activators of ClpP | ATP-dependent Clp protease proteolytic subunit (Bacillus subtilis (strain 168)), P80244 | 1.9% of 340,000 active | purified B. subtilis ClpP, FRET peptide cleavage, 20 min | Potency, µM (doses to about 57.5 µM), inactives show at the highest dose activity change, negative = active; active = well fitted falling curve with a large enough effect; inconclusive = small, poorly fitted or top-dose-only effect; inactive = no such curve, though single readings can be large or run the other way; note: the source files actives as falling curves though it sought activators and does not explain the sign; nearly all actives have a fitted effect of over 65% in size
Target sequence (P80244 whole entry, looked up): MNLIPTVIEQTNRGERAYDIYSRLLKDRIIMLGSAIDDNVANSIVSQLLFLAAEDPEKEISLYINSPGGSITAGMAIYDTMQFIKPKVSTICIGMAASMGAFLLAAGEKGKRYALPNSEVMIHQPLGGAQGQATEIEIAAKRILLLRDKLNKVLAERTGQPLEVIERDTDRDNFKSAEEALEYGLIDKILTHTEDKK
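Buffer: 100 mM Tris/HCl pH8, 100 mM KCl, 0.05% low protease BSA, 2.5% glycerol, 0.01% Tween-20. ClpP 10 microg/mL final; 20 min RT; delta FRET normalized to ADEP and DMSO controls.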
FUS suppressor – qHTS for Suppressors of FUS Proteinopathy: Primary screen using FUS-linked yeast assay; S. cerevisiae FUS-expressing, growth rescue, OD600, 24 h; Potency, µM (series often up to 76.6 µM), actives largely listed as activators; 0.24% of 390,000 active; AID 1347120, 2019;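 note: plate controls were DMSO vehicle for no effect and reference control for full effect; nearly all actives have a fitted effect of over 55% in size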
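S. cerevisiae expressing FUS from galactose induction served as the toxicity model. Growth after 24hr at 30C, read as absorbance at 600 nm, indicates suppression of toxicity; compounds dosed at several concentrations.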
aSyn yeast inh – qHTS of alpha-syn Inhibitors. AID 652106, 2013. Potency, µM (top dose mostly 46.1 µM), inactives show at the highest dose growth rescue (activation), most hits filed as activators. 0.14% of 370,000 active. Yeast expressing alpha-synuclein, growth rescue, BacTiter-Glo, 24 h; note: % of control where 0% means no effect; nearly all actives have a fitted effect of over 65% in size
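Galactose-induced alpha-syn yeast (OD600=0.02, raffinose-pregrown) + pinned cpd, 24 hr, 30 deg C; growth by BacTiter-Glo luminescence. Growth restoration scores as activation.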
Active calls of the source: *; i = inactive; ? = inconclusive; . = not tested or not shown; [ ] = dose if it differs, or a comment. Unless noted, calls come from the whole dose curve; as a rule, active = well fitted curve in the direction sought with a large enough effect; inconclusive = small, poorly fitted or top-dose-only effect, or another doubt; inactive = no such curve, though single readings can be large; an effect the other way counts as inactive or inconclusive. Potency is the fitted concentration of half-maximal effect.

SMILES | TDP-43 yeast inh | Mm-Cpn inhibitor | Abeta yeast res | ClpP mod | FUS suppressor | aSyn yeast inh
Cc1ccc(S(=O)(=O)c2nnn3c2nc(N2CCCC(C)C2)c2cc(Cl)ccc23)cc1C (stereo not given) | 0.0% | . | i | -7.0% | i | .
C[C@@]12C(=O)Nc3cc(F)c(F)cc3C(=O)N1[C@H]1c3ccccc3OC[C@@H]1[C@@H]2c1ccccc1 | -13.3% | . | i | -5.0% | i | -11.5%
COc1cc(OC)cc(C(=O)Nc2ccc3nc(N4CCC(C)CC4)cc(C)c3c2)c1 | 24.0% | . | i | ? | i | .
Cc1oc(-c2ccc(Cl)cc2)nc1CS(=O)CC(=O)N1CCN(c2cccc(C(F)(F)F)c2)CC1 (stereo not given) | 6.7% | . | i | -0.9% | i | .
Cc1ccc(NC(=O)CCc2c(C)nc3nc(C)nn3c2C)c(Cl)c1 | 13.2% | . | i | -6.7% | i | .
Cc1ccc(C(C)C)cc1OCC(=O)N/N=C/c1ccc2c(c1)OCCO2 | 12.6µM* | 2.6% | i | 0.6% | i | 0.1%
CC1CCN(c2oc(-c3ccccc3Cl)nc2C#N)CC1 | 10.7% | -2.1% | i | 28.2µM* | i | -0.8%
CCNc1ccc(C(=O)O)cc1N | 6.8% | -1.4% | i | 25.1µM* | . | 7.7%
CCOC(=O)[C@]12CCCC3=C1N(CCC3)C(=O)[C@@H](CC(=O)N1CCCCC1)C2 | . | . | . | . | i | .
O=C(NCCc1csc(-c2cccc(F)c2)n1)c1ccc(Br)o1 | 31.6µM* | . | i | -16.0% | i | .
CCC1CN(S(=O)(=O)c2cc(-c3onc(C)c3C)ccc2C)c2cc(Cl)ccc2O1 (stereo not given) | 5.5% | . | i | 0.8% | i | .
CC(C)c1ccc(NC(=O)CN2C(=O)c3ccccc3S2(=O)=O)cc1 | -8.8% | 0.9% | i | . | i | 7.9%
Cc1c(C(=O)Nc2ccc(-n3c(C)nc4ccccc4c3=O)cc2)cccc1[N+](=O)[O-] | 4.6% | . | i | -1.3% | i | .
Cc1cccc(C)c1-n1nnnc1C1c2ccccc2C(=O)N1CCC(C)C (stereo not given) | 0.0% | . | i | -2.6% | i | 5.3%
O=C(Nc1ncn[nH]1)c1ccc(Cl)c(S(=O)(=O)Nc2ccc(Cl)cc2)c1 | 6.6% | 3.0% | i | 31.6µM* | i | 5.8%
CCc1nn2c(=O)cc(COC(=O)c3cccc(NC(=O)CCc4ccccc4)c3)nc2s1 | 7.8% | . | i | 31.6µM* | i | .
CCN1C(=O)[C@H]2[C@@H](c3ccc(-c4ccc5c(c4)OCO5)c(OC)c3)N[C@@](Cc3ccccc3)(C(=O)OC)[C@H]2C1=O | 2.2% | -15.8% | i | 4.0% | ? | 12.1%
CCc1ccc(OCC(=O)Nc2cc(-c3nc4cc(C)ccc4o3)ccc2C)cc1 | 18.1% | . | i | 3.98µM* | i | 0.7%
Oc1c(Cl)cc(Cl)cc1/C=N/Nc1ncc(Br)cn1 | -1.3% | 1.6% | i | . | i | 1µM*
Cc1cccc(Cc2c(C)nc3nc(SCC(=O)NCc4ccc(F)cc4)nn3c2C)c1 | ? | . | i | -5.1% | i | .
Cn1c(NCC(O)c2ccccc2)nc2c1c(=O)n(Cc1ccc(Cl)cc1)c(=O)n2C (stereo not given) | -13.9% | -25.5% | i | -14.1% | i | -4.6%
COc1cccc(CNC(=O)CN(c2ccc(C)cc2)S(=O)(=O)N(C)C)c1OC | 16.9% | . | i | 3.4% | i | .
Cc1ccc(NC(=O)CSc2nccn2C2CCCC2)cc1Cl | 6.6% | . | i | -2.5% | i | .
O=C(CC1N=C2c3ccccc3N=C(SCc3ccccc3F)N2C1=O)NCc1cccs1 (stereo not given) | 15.4% | . | i | 0.5% | i | .
CSc1nc(C)cc(C)c1C#N | 6.8% | -0.2% | i[9.22 µM] | -1.9% | i | 7.9%
SMILES | TDP-43 yeast inh | Mm-Cpn inhibitor | Abeta yeast res | ClpP mod | FUS suppressor | aSyn yeast inh
COc1ccccc1OCC(=O)N1CCC2(CC1)CC(=O)c1ccccc1O2 | 25.3% | 1.6% | i | 22.4µM* | i | 11.9%
C=CCOc1c(CNc2ccc(C(=O)O)cc2)cccc1OCC | 3.3% | 0.3% | i | -12.3% | i | 4.1%
Cn1cc(C(=O)N2CCN(C(=O)c3ccco3)CC2)c2c3ccccc3n(C)c2c1=O | -17.1% | -0.1% | i | 14.1µM* | i | -6.7%
O=C1CC(O)(C(F)F)Oc2ccc3ccccc3c21 (stereo not given) | -0.1% | -4.4% | i | 25.1µM* | . | -0.9%
COc1cccc(Oc2ccc(N)cn2)c1 | -2.9% | 1.0% | i | 25.1µM* | i | 0.8%
COc1ccc(Cl)cc1NC(=O)CN(C)CC(=O)Nc1ccc(Br)cc1 | 22.4µM* | 0.2% | i | -0.7% | i | 4.8%
COc1ccc(-c2onc(C)c2-c2ccc(C(=O)OC(C)C)o2)c(O)c1 | 14.1µM* | -2.1% | i | -0.2% | i | 11.8%
COc1ccc(CCNC(=O)CSc2n[nH]c(-c3ccccc3Cl)n2)cc1OC | 10.2% | . | i | -3.0% | i | .
CCCCNC(=O)c1ccc2c(c1)NC(=O)C(CS(=O)(=O)Cc1ccc(F)cc1Cl)N2 (stereo not given) | 8.8% | . | i | 39.8µM* | i | .
Cc1ccc(-c2nc3ncccc3o2)cc1NC(=O)CC(C)C | 12.6% | -0.4% | i | 11.2µM* | i | 1.2%
CC(C)NC(=O)NC(=O)CSc1nnc(COc2ccccc2Cl)o1 | 16.9% | -0.4% | i | 1.1% | i | 8.1%
COc1cccc(CNC(=O)c2sc3nc[nH]c(=O)c3c2C)c1 | -6.4% | . | i | 39.8µM* | i | .
Cc1cccc(NC(=O)c2cc([N+](=O)[O-])ccc2Cl)c1O | 22.4µM* | -5.3% | i | . | i | -2.9%
COCCCN1C(=O)[C@H](CC(=O)NCc2ccc(OC)c(OC)c2)[C@]2(C(=O)OC)CCCCC=C12 | . | . | . | . | i | .
CC(C)OCCCNc1ncnc2c1[nH]c1ccccc12 | -22.4% | -3.3% | i | 17.8µM* | i | -16.4%
O=C1CCCCCN1C(=O)c1ccccc1 | -16.4% | . | i | . | i | -1.1%
Cc1cc(C)c(O)c(-c2n[nH]c3c2C(c2cccc(O)c2)N(Cc2ccco2)C3=O)c1 (stereo not given) | -9.1% | 0.5% | i | 0.1% | 31.6µM* | -1.0%
CCc1ccc2[nH]c(=O)c(CN(Cc3cccs3)Cc3nnnn3Cc3ccccc3)cc2c1 | . | . | . | ? | . | 0.7%
Cc1nn(-c2ccccc2)c2sc(C(=O)OCc3nnc(-c4ccccc4)o3)cc12 | 11.4% | 0.5% | i | 14.1µM* | i | 3.5%
Cc1ccc(-c2cc(C(F)F)nc(NCc3cccnc3)n2)cc1 | 9.2% | -9.6% | i | 14.1µM* | i | -3.1%
O=C(Nc1cnn(Cc2ccc(Cl)cc2Cl)c1)c1noc2c1CCc1ccccc1-2 | 13.4% | . | i | -4.8% | i | .
Cc1csc(C)[n+]1CCC1CCCCC1 | . | . | . | -1.3% | . | .
